A selection: hits, their analogues and other compounds. The true share with any hit is near 2.7%.
KDM5B inhibitor: blocks human KDM5B histone demethylase activity | Q9UGL1 | KDM5B demethylase, FDH-coupled NADH fluorescence (FDH is formaldehyde dehydrogenase) | Potency, µM (titrated, usually from 57.7 µM), hits mostly inhibitors | hit rate 2.6% among 220,000; active = well fitted inhibition curve with a large enough effect; inconclusive = small, poorly fitted or top-dose-only effect; inactive = no such curve, though single readings can be large or run the other way; also: potency is read from the fitted curve at half-maximal effect; 0% is about no effect; nearly all actives have a fitted effect of over 70% in size
Target sequence (Q9UGL1 whole entry, looked up): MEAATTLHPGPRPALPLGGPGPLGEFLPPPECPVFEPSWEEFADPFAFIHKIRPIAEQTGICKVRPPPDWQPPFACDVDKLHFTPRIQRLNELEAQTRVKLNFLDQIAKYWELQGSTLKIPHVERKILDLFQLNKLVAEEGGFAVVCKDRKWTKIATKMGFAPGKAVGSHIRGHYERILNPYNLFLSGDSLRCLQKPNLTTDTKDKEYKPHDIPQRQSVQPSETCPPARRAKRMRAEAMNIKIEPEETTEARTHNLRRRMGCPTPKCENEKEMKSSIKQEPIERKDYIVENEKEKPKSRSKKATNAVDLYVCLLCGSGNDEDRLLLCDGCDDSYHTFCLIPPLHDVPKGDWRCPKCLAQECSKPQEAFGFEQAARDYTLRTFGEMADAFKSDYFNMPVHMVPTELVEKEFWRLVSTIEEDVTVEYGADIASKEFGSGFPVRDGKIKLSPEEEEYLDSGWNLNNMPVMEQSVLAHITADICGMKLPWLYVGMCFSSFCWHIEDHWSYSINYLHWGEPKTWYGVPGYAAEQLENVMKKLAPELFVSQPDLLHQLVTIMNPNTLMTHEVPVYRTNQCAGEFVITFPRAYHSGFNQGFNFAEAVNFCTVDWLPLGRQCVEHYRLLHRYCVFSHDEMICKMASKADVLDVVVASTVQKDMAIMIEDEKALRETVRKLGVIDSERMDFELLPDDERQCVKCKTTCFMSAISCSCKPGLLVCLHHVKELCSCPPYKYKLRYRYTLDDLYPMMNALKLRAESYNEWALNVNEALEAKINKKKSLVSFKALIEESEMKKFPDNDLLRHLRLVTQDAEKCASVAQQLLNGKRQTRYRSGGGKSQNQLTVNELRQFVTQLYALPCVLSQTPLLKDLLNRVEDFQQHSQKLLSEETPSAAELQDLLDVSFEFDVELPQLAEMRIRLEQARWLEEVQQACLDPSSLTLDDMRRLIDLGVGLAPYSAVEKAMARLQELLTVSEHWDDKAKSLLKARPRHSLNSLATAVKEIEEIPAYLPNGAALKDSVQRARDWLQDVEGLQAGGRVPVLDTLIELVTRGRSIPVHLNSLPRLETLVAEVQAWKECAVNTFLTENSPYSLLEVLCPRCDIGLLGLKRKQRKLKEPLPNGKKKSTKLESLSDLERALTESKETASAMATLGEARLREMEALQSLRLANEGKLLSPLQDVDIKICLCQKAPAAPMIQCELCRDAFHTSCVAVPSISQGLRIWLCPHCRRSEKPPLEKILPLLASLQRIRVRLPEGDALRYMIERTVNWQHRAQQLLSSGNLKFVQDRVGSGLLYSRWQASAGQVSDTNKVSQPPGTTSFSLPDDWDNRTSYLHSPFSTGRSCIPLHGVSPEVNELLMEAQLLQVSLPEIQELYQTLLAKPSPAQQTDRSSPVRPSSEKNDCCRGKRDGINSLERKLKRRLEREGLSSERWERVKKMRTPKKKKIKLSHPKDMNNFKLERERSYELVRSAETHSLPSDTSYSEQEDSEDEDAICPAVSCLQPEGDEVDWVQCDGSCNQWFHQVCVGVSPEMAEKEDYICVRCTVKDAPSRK
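KDM5BΔAP (200 nM final) in 50 mM HEPES pH 7.5, 0.01% Tween-20 was preincubated 10 min at RT with compound over a concentration range. Substrate mix (H3K4me3 12.5 µM, α-KG 25 µM, Fe²⁺, ascorbate, NAD⁺, FDH) was added, and NADH fluorescence change over 30 min gave dose-response curves.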
IP6K1 inh: inhibitors of human IP6K1; Q92551; IP6K1 kinase, ADP-Glo luminescence, 2 h; stronger effect = lower value; activity change, % (series mostly up to about 58 µM); hit rate 0.81% among 140,000; AID 1645851; in the data active = activity change below about -25%; also: % is scaled to controls: 0 for no effect and ±100 for the full control effect
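ADP-Glo luminescence measures ADP made by human IP6K1 during a 2 h RT reaction with ATP/IP6 (mix at 1.3 mM/130 uM); top library doses 57.5 and 19.1 uM final.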
* hit, by the source's call; i = inactive; u = inconclusive; x = not tested or not shown.

SMILES | KDM5B inhibitor | IP6K1 inh
CC(C)c1noc(-c2cccn3c(CNC(=O)CCC4CCCC4)nnc23)n1 | 16µM* | 11
O=C(Nc1ccccc1F)C1CCCCN1Cc1ccc(-c2cccs2)cc1 (stereo not given) | x | 2
CCOc1ccc(C(=O)c2oc3ccccc3c2NC(=O)c2cc(-c3ccc(Cl)cc3)on2)cc1 | i | 4
O=C(NC1CCOCC1)c1cc(-c2ccccc2F)cc2c1OCCN2Cc1cccnc1 | 22µM* | -12
Cc1ccc(C2c3c(oc4ccccc4c3=O)C(=O)N2c2nnc(C)s2)cc1 (stereo not given) | i | 17
CN1CCN(c2ccc3ncn(-c4cccnc4)c(=O)c3n2)CC1 | 35µM* | 23
Nc1c(C(=O)NC2CCCCC2)nnn1-c1ccccc1 | i | x
CC(C)c1noc(C2Cc3ccccc3N2C(=O)Nc2ccc3c(c2)OCCO3)n1 (stereo not given) | u | 26
O=C(c1ccccn1)N1CCC(Cc2ccc(COc3ccncc3)cc2)CC1 | x | 6
COC(=O)c1ccc(CN2C(=O)[C@@H]3C[C@@H](O)CN3C3(CN(Cc4ccc(OC)c5ccccc45)C3)C2=O)cc1 | u | -5
O=C(N[C@@H]1CN(c2ncccn2)C[C@H]1CO)c1cc2ccccc2[nH]1 | 14µM* | 2
O=C1COc2ccc(N3CCOCC3)nc2CN1Cc1ccc(F)cc1 | u | -2
O=C(NCC1CCCO1)c1ccc2oc(-c3ccc(C(F)(F)F)cc3)nc2c1 (stereo not given) | 25µM* | -1
Cc1noc(-c2ccc3c(c2)OCO3)c1C(=O)NCc1cccc(Cl)c1 | 32µM* | 1
Cc1ccc(C2=NC3(CCN(C(=O)c4cc(F)ccc4Cl)CC3)ON2)cc1 | i | 16
O=[S+]([O-])(c1cccs1)N1CCN(c2nc3ncccc3o2)CC1 | i | -6
O=C1NC2(CCCN(Cc3ccc(OC(F)(F)F)cc3)C2)COc2ccccc21 (stereo not given) | 35µM* | 8
O=C(Cc1cccc(Cl)c1)NC1CCN(c2cc(-c3cccs3)[nH]n2)C1 (stereo not given) | 4µM* | 10
O=C(Cn1nc(-c2ccccc2)ccc1=O)NCCCN1CCOCC1 | i | x
NCCC(=O)Nc1cc(F)ccc1F | i | x
COc1ccnc(N2CC[C@H](c3nnc(-c4ccc(C)cc4)o3)C2)n1 | u | 3
COc1cccc(-c2cccc(C(=O)N3CCCC3C(=O)N3CCN(Cc4ccccc4)CC3)c2)c1 (stereo not given) | x | -8
O=C1COc2ccc(N3CCCC3)nc2CN1Cc1ccccc1 | 35µM* | -3
COC(=O)[C@@H]1Cc2c([nH]c3ccccc23)[C@H]2C[C@@H](NCCNC(C)=O)C[C@@H](c3ccccc3F)N21 | u | -12
Cc1noc2c(-c3ccsc3)cc(-c3cccnc3)nc12 | u | -9
SMILES | KDM5B inhibitor | IP6K1 inh
COc1ccccc1Nc1ccnc(N2CCC(NC(=O)c3ccc(Cl)cc3)CC2)n1 | x | -6
O=C(Cc1ccsc1)N1CCC2(CC1)N=C(c1ccc(Cl)cc1)NO2 | u | -18
COc1ccc(-c2cc(C(=O)NCc3ccnc(N)c3)c3c(c2)ncn3C)cc1 | 40µM* | 1
O=[S+]([O-])(c1ccccc1)N1CCCN(c2ccc3nnc(C4CC4)n3n2)CC1 | x | 7
COc1ccc(-c2ccc(C(=O)N3CCN(C(=O)Nc4ccc(Cl)cc4)CC3)cc2)nn1 | x | -3
COc1cccc(-c2cccc(C(=O)N3CCN(C(=O)c4ccc(Cl)cc4)CC3)c2)c1 | x | -9
COc1ccc(-c2cc(C(=O)NC3CC3)c3c(C4CCCN4)noc3n2)cc1 (stereo not given) | 79µM* | 2
N#Cc1cccc(-c2cn3c(n2)N(C(=O)COc2ccccc2)CCC3)c1 | 28µM* | -3
C=CCOC(=O)C1=C(C)N=C2SC=C(CC(=O)N3CCCC3)N2C1c1cccc(OC)c1OC (stereo not given) | 28µM* | 14
Cc1nn2c(c1-c1cccnc1N1CCOCC1)N(Cc1ccc3c(c1)CCO3)CCC2 | 25µM* | 9
CCc1cc(=O)n(CC(=O)N2CCCCC2C)c(-c2ccccc2)n1 (stereo not given) | i | x
COc1cc(Cl)ccc1C(=O)N[C@@H]1CN(c2ccncn2)C[C@H]1CN(C)C | i | -7
Cc1[nH]nc2c1C(c1ccc(Br)cc1)N(c1ccc(Br)cc1)C2=O (stereo not given) | i | x
Cc1cn2nc(C(=O)NCc3ccccc3Cl)cc2c(N2CCSCC2)n1 | u | -12
CN1CCN(c2ccc(-c3nccc4c(=O)cc(N5CCOCC5)oc34)cn2)CC1 | u | -17
COc1cc(F)ccc1-c1cc2c(nc1OC)nc(CC1CC1)n2C | 35µM* | 16
Cc1c(-c2ccccc2F)[nH]c2ccc(CNC(=O)CCN3CCCC3=O)cc12 | 28µM* | 15
COc1ccc(NC(=O)c2ccc3c(c2)NC(C)(CNc2ccccc2)CO3)cc1OC (stereo not given) | 35µM* | 1
O=c1ncn(Cc2ccccc2)c2ccc(-c3cccnc3)nc12 | i | 1
Cc1ccc(NCc2cccn2-c2nnc(N3CCC(C(=O)NCc4ccc(OC(C)C)cc4)CC3)s2)cc1 | u | -10
CN(C)c1ccc(CN2C[C@@H](CN3CCCCC3)[C@@H](CO)C2)cn1 | 28µM* | 0
CC(=O)N[C@@H]1Cc2ccccc2[C@H]1NC(=O)CCc1cc2n(n1)CCCNC2 | i | -4
O=C(NCCCn1ccnc1)c1ccc(Cl)cc1 | i | x
O=C(NC1CCCc2ccccc21)C1CC2CCCC(C1)C2=O (stereo not given) | i | x
CCNc1c(NC(=O)Nc2ccc(Cl)cc2)c(=O)oc2ccccc12 | i | x
SMILES | KDM5B inhibitor | IP6K1 inh
Cc1nc2ccc(Cl)cc2cc1C(=O)N(C)CCOc1ccc(F)cc1 | i | x
CC(C)c1noc(-c2cccn3c(CNC(=O)c4cccc(F)c4)nnc23)n1 | 25µM* | 0
CN1CCN(c2ccc(-c3cn(C)c(=O)n4cc(COc5ccnn5C)nc34)cn2)CC1 | 40µM* | -15
Fc1cccc(-c2cnc([C@@H]3COCCN3Cc3ccc(Cl)cc3)[nH]2)c1 | u | 11
Cc1cccc(C)c1-c1nc(C(=O)N(C)C)n2ccccc12 | 40µM* | 30
Cc1csc(NC(=O)c2sccc2-c2ccccc2)n1 | i | x
COc1ccc(Nc2ccnc(N3CCC(NC(=O)c4ccccc4)CC3)n2)cc1 | x | -3
CCn1cc(C(=O)N2CCC3(CC2)CN(Cc2ccccc2)CC3CO)cn1 (stereo not given) | u | 4
COc1cccc(-c2cc(C(=O)Nc3cccc(C(F)(F)F)c3)c3cnn(C)c3n2)c1 | x | 10
NC(=O)C1CCN(c2cc(-c3noc([C@@H]4CCCN4Cc4cccnc4)n3)ccn2)CC1 | 40µM* | 17
Clc1ccc2c(c1)C(c1ccccc1Cl)=Nc1ccc(Cl)cc1C(c1ccccc1Cl)=N2 | i | x

Screening data deposited in PubChem BioAssay by National Center for Advancing Translational Sciences (NCATS).
